Hit rate of the full screen: of about 5,500 compounds, about 2,000 (36%) were called active. Not shown: some 18% with an inconclusive outcome. Rule as the data show it: active = normalized growth mostly below about 0.91 (no sharp cut-off); inconclusive = no clear call, values can overlap the other calls; inactive = mostly above about 0.92. The list shows a part of the results.
Assay: chemical genetic growth profiling, strain panel (AID 1159580);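 also: tested at 20 µM; growth read once vehicle control cultures reached saturation at 30 °C; 1 = growth at the plate median or of vehicle wells; lower values mean less growth of the strain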
Conditions: growth OD

Measured: normalized growth

CNC(=O)N(C)c1nnc(C(C)(C)C)s1
inactive: S. cerevisiae deletion strains, locus YJR075W, strain HOC1, hits give low values 1.02 | S. cerevisiae deletion strains, locus YKL009W, strain mrt4, hits give low values 1.04 | S. cerevisiae deletion strains, locus YKL068W, hits give low values 1.01 | S. cerevisiae deletion strains, locus YKL085W, strain MDH1 (second series), hits give low values 1.02 | S. cerevisiae deletion strains, locus YKL085W, strain MDH1, hits give low values 1.02 | S. cerevisiae deletion strains, locus YKL160W, strain elf1, hits give low values 0.992 | S. cerevisiae deletion strains, locus YKL190W, strain CNB1, hits give low values 1.01 | S. cerevisiae deletion strains, locus YKR001C, strain vps1, hits give low values 1.04 | S. cerevisiae deletion strains, locus YKR026C, strain gcn3, hits give low values 0.991 | S. cerevisiae deletion strains, locus YKR091W, strain srl3, hits give low values 0.974 | S. cerevisiae deletion strains, locus YLL001W, strain dnm1, hits give low values 0.988 | S. cerevisiae deletion strains, locus YLL026W, hits give low values 0.992 | S. cerevisiae deletion strains, locus YLL041C, strain sdh2, hits give low values 0.98 | S. cerevisiae deletion strains, locus YLR027C, strain aat2, hits give low values 0.973 | S. cerevisiae deletion strains, locus YLR039C, strain RIC1, hits give low values 1.07 | S. cerevisiae deletion strains, locus YLR058C, strain SHM2, hits give low values 1.01 | S. cerevisiae deletion strains, locus YLR102C, strain apc9, hits give low values 1.03 | S. cerevisiae deletion strains, locus YLR221C, strain rsa3, hits give low values 1.01 | S. cerevisiae deletion strains, locus YLR258W, strain gsy2, hits give low values 0.975 | S. cerevisiae deletion strains, locus YLR262C, strain YPT6 (second series), hits give low values 1.03 | S. cerevisiae deletion strains, locus YLR262C, strain YPT6, hits give low values 1.09 | S. cerevisiae deletion strains, locus YLR268W, strain sec22, hits give low values 1.02 | S. cerevisiae deletion strains, locus YLR320W, strain mms22, hits give low values 1.03 | S. cerevisiae deletion strains, locus YLR330W, strain CHS5, hits give low values 1.02 | S. cerevisiae deletion strains, locus YLR342W, strain FKS1 (second series), hits give low values 1.07 | S. cerevisiae deletion strains, locus YLR342W, strain FKS1, hits give low values 0.998 | S. cerevisiae deletion strains, locus YLR357W, strain rsc2, hits give low values 0.972 | S. cerevisiae deletion strains, locus YLR370C, strain arc18, hits give low values 0.983 | S. cerevisiae deletion strains, locus YLR371W, strain rom2, hits give low values 1.02 | S. cerevisiae deletion strains, locus YLR384C, strain iki3, hits give low values 1.01 | S. cerevisiae deletion strains, locus YLR418C, strain cdc73, hits give low values 1.09 | S. cerevisiae deletion strains, locus YML016C, strain PPZ1, hits give low values 1.01 | S. cerevisiae deletion strains, locus YML032C, strain rad52, hits give low values 1.01 | S. cerevisiae deletion strains, locus YML120C, strain ndi1, hits give low values 1.01 | S. cerevisiae deletion strains, locus YML124C, strain tub3, hits give low values 1.01 | S. cerevisiae deletion strains, locus YMR058W, strain fet3, hits give low values 0.977 | S. cerevisiae deletion strains, locus YMR078C, strain ctf18, hits give low values 1.02 | S. cerevisiae deletion strains, locus YMR125W, strain sto1, hits give low values 0.942 | S. cerevisiae deletion strains, locus YMR129W, hits give low values 0.998 | S. cerevisiae deletion strains, locus YMR205C, strain PFK2, hits give low values 0.969 | S. cerevisiae deletion strains, locus YMR223W, strain ubp8, hits give low values 1.02 | S. cerevisiae deletion strains, locus YMR231W, strain pep5, hits give low values 1.01 | S. cerevisiae deletion strains, locus YMR263W, strain SAP30, hits give low values 1.02 | S. cerevisiae deletion strains, locus YMR307W, strain GAS1, hits give low values 1.1 | S. cerevisiae deletion strains, locus YNL067W, strain RPL9B, hits give low values 1.02 | S. cerevisiae deletion strains, locus YNL071W, strain lat1, hits give low values 0.993 | S. cerevisiae deletion strains, locus YNL128W, strain TEP1, hits give low values 1.01 | S. cerevisiae deletion strains, locus YNL153C, strain GIM3, hits give low values 1.01 | S. cerevisiae deletion strains, locus YNL209W, strain ssb2, hits give low values 1.01 | S. cerevisiae deletion strains, locus YNL233W, strain BNI4, hits give low values 1.01 | S. cerevisiae deletion strains, locus YNL248C, strain rpa49, hits give low values 0.995 | S. cerevisiae deletion strains, locus YNL250W, strain rad50, hits give low values 1.02 | S. cerevisiae deletion strains, locus YNL271C, strain bni1, hits give low values 1.03 | S. cerevisiae deletion strains, locus YNL298W, strain CLA4, hits give low values 1.03 | S. cerevisiae deletion strains, locus YNL307C, strain MCK1, hits give low values 1.02 | S. cerevisiae deletion strains, locus YNL322C, strain KRE1 (second series), hits give low values 0.986 | S. cerevisiae deletion strains, locus YNL322C, strain KRE1, hits give low values 1.01 | S. cerevisiae deletion strains, locus YNR049C, strain mso1, hits give low values 0.974 | S. cerevisiae deletion strains, locus YNR052C, strain pop2, hits give low values 1.03 | S. cerevisiae deletion strains, locus YOL006C, strain TOP1, hits give low values 1.06 | S. cerevisiae deletion strains, locus YOL012C, strain htz1 1.29 | S. cerevisiae deletion strains, locus YOL147C, strain pex11, hits give low values 1.01 | S. cerevisiae deletion strains, locus YOR001W, strain rrp6, hits give low values 1.01 | S. cerevisiae deletion strains, locus YOR061W, strain CKA2, hits give low values 1.01 | S. cerevisiae deletion strains, locus YOR069W, strain VPS5, hits give low values 1 | S. cerevisiae deletion strains, locus YOR070C, strain gyp1, hits give low values 1 | S. cerevisiae deletion strains, locus YOR080W, strain dia2, hits give low values 0.998 | S. cerevisiae deletion strains, locus YOR083W, strain WHI5, hits give low values 0.991 | S. cerevisiae deletion strains, locus YOR106W, strain vam3, hits give low values 0.961 | S. cerevisiae deletion strains, locus YOR136W, strain idh2, hits give low values 1.01 | S. cerevisiae deletion strains, locus YOR144C, strain elg1, hits give low values 1.01 | S. cerevisiae deletion strains, locus YOR184W, strain ser1, hits give low values 1.04 | S. cerevisiae deletion strains, locus YOR265W, strain rbl2, hits give low values 0.994 | S. cerevisiae deletion strains, locus YOR270C, strain vph1, hits give low values 1.01 | S. cerevisiae deletion strains, locus YOR290C, strain snf2, hits give low values 0.959 | S. cerevisiae deletion strains, locus YOR316C, strain cot1, hits give low values 1.02 | S. cerevisiae deletion strains, locus YPL051W, strain arl3, hits give low values 1.01 | S. cerevisiae deletion strains, locus YPL055C, strain LGE1, hits give low values 1.03 | S. cerevisiae deletion strains, locus YPL078C, strain atp4, hits give low values 0.961 | S. cerevisiae deletion strains, locus YPL106C, strain sse1, hits give low values 1.02 | S. cerevisiae deletion strains, locus YPL240C, strain hsp82, hits give low values 0.994 | S. cerevisiae deletion strains, locus YPL241C, strain CIN2, hits give low values 1.02 | S. cerevisiae deletion strains, locus YPR119W, strain clb2, hits give low values 1.01 | S. cerevisiae deletion strains, locus YPR141C, strain kar3, hits give low values 1.02 | S. cerevisiae deletion strains, locus YPR163C, strain tif3, hits give low values 1.01 | S. cerevisiae deletion strains, locus YPR167C, strain met16, hits give low values 1.03 | S. cerevisiae deletion strains, strain wtn01, hits give low values 1.03 | S. cerevisiae strains, strain wild type, hits give low values 1.01

Reference: PubChem BioAssay AID1159580 (chemical genetic matrix, 2015)
